The values that follow come from PubChem BioAssay (EPA / NIEHS).

The source made the active and inactive calls. The calls were made as follows: active = hit-call score of the fitted dose curve at least 0.9, where 1 is the maximum; inactive = score below 0.9.

This experiment is described as follows: ATG_M_32_CIS: Attagene CIS-FACTORIAL HepG2 Assay for M32 Transcription Factor (Internal Marker) (AID 2282949).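 Also: background control marker of the multiplexed CIS panel rather than a real target.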 The conditions noted are these: HepG2 Attagene cis-factorial M32 reporter, mRNA; actives raise or lower the signal. As for the experimental part: ATG_CIS is a cell-based, multiplexed-readout assay that uses HepG2, a human liver cell line, with measurements taken at 24 hours after chemical dosing in a 24-well plate.ATG_M_32_CIS is one of 52 assay component(s) measured or calculated from the ATG_CIS assay. It is designed to make measurements of mRNA induction, a form of inducible reporter, as detected with fluorescence intensity signals by Reverse transcription polymerase chain reaction (RT-PCR) and Capillary electrophoresis technology.Data from the assay component ATG_M_32_CIS was analyzed into 1 assay endpoint. This assay endpoint, ATG_M_32_CIS, was analyzed with bidirectional fitting relative to DMSO as the negative control and baseline of activity. Using a type of inducible reporter, measures of mRNA for gain or loss-of-signal activity can be used to understand the background control at the transcription factor-level as they relate to the gene . Furthermore, this assay endpoint can be referred to as a secondary readout, because this assay has produced multiple assay endpoints where this one serves a background control function. To generalize the intended target to other relatable targets, this assay endpoint is annotated to the background measurement intended target family, where the subfamily is internal marker.
Human liver HepG2 cells are transiently transfected with multiple reporter transcription units (MRTUs) in 6-well plates using FuGene 6 reagent (Roche; 3 ml FuGene/1 mg DNA). The MRTU constructs are regulated by a cis-regulating element (promoter). […] A major difference between the CIS and TRANS system is that in CIS activities of endogenous TFs are measured, whereas the TRANS assay evaluates changes in activities of exogenous, chimeric NR-Gal4 proteins. […] At the end of 24 hour incubation, total RNA was isolated using TriZol reagent (Invitrogen). The isolated RNA is then reverse-transcribed using oligo(dT) primer and Mo-MLV reverse transcriptase (Invitrogen) with DNAse I (Ambion) treatment for 30 min. The one-tenth of the produced cDNA was amplified by PCR using Taq DNA polymerase (Invitrogen) and two reporter sequence-specific primers. The PCR products were fluorescently labeled by primer extension with 6-arboxyfluorescein (6-FAM) 5'-labeled reporter sequence-specific primer (2 min at 95 C, 20 s at 68 C and 10 min at 72 C) and these products were digested with 5U of HpaI (New England Biolabs) for 2h at 37 C. The fragments were purified using Qiaquick PCR columns (Qiagen), analyzed on an ABI 3130xL genetic analyzer (Applied Biosystems) with peak positions identified by using a set of X-rhodamine (ROX)-labeled MapMarker1000 molecular weight standards (BioVentures). The raw capillary electrophoresis data was processed using Attagraph software (Attagene).
Regarding `O=S(=O)(O)CCC(F)(F)C(F)(F)C(F)(F)C(F)(F)C(F)(F)C(F)(F)F`, the result was inactive.
On to `FC(F)=C(F)C(F)(F)C(F)(F)C(F)(F)C(F)(F)C(F)(F)C(F)(F)F`, for which the compound was called inactive.
`CCCCN1C(=O)[C@@H]([C@H](O)C2CCCCC2)NC(=O)C12CCN(Cc1ccc(Oc3ccc(C(=O)O)cc3)cc1)CC2`: the compound was called inactive.
With `COCc1nnc(-c2ccc[n+]([O-])c2)n1-c1c(Cl)c(Cl)cc2[nH]c(=O)c(=O)[nH]c12`, the compound was classed as inactive.
The result for `O=C(N[C@H](CO)[C@H](O)c1ccc([N+](=O)[O-])cc1)C(Cl)Cl` reads “inactive”; that for `c1ccc2ncccc2c1`, “inactive”.
As for `CCCCCCCC/C=C\CCCCCCCC(=O)OC[C@@H](O)[C@H]1OC[C@H](O)[C@H]1O`, the outcome was inactive.
Consider `Cn1cc[nH]c1=S`, for which the compound was classed as inactive.
For the compound `O=C(O)c1cccc(C(=O)O)c1`, the outcome was inactive.
In the case of `O=C(O)[C@H](O)[C@@H](O)C(=O)O`, the result was inactive.
For the compound `COc1cc2c(c(OC)c1OC)-c1ccc(OC)c(=O)cc1[C@@H](NC(C)=O)CC2`, the call was inactive.
For the compound `CC(=O)c1ccccc1`, the compound was called inactive.
As for `CCCCCCCC1CCC(=O)O1` (stereo not given), the result was inactive.
For `CC[C@H](C)C(=O)O[C@H]1C[C@H](O)C=C2C=C[C@H](C)[C@H](CC[C@@H](O)C[C@@H](O)CC(=O)O)[C@H]21`, the result was inactive.
The result for `COc1cc(C(C)C)c2c(c1)S(=O)(=O)N(COc1cc(=O)n3cccc(OCCN4CCCCC4)c3n1)C2=O` reads “inactive”; that for `CC1(C)C(=O)N(Cl)C(=O)N1Cl`, “inactive”.
`C=CN1CCCC1=O`: the call was inactive.
Turning to `O=C(O)c1cccc(C[C@@H]2COc3ccc(OCc4nc5cc(F)ccc5s4)cc3[C@@H]2O)c1`, the call was inactive.
Take `OCCOCCOCCO`: the result was inactive.
For the compound `OCC(CO)(CO)CO`, the result was inactive.
Take `CNC(C)=O`: the compound was called inactive.
Turning to `CCc1cccc(CC)c1N`, the compound was called inactive.
The result for `O=S(=O)(O)c1ccc(N=Nc2c(O)ccc3cc(S(=O)(=O)O)ccc23)cc1` reads “inactive”.
In the case of `O=C(NO)C1(NS(=O)(=O)c2ccc(Oc3ccc(F)cc3)cc2)CCOCC1`, the compound was called inactive.
On to `Cc1nccn1-c1ccc(Sc2cccc(C3(C(N)=O)CCOCC3)c2)cc1`, for which the compound was classed as inactive.
Consider `OC(CCl)CCl`, for which the result was inactive.
For `NC(=O)N1c2ccccc2C=Cc2ccccc21`, the compound was called inactive.
Regarding `CCCCCCCCCCCCCCCCOS(=O)(=O)O`, the compound was called inactive.
Consider `O=c1[nH]cnc2c1ncn2[C@H]1CC[C@@H](CO)O1`, for which the call was inactive.
Turning to `Cc1nc(-c2ccccn2)ncc1C(=O)Nn1cc(C)c2cc(F)ccc21`, the result was inactive.
For `C=CCc1cc(S(=O)(=O)c2ccc(O)c(CC=C)c2)ccc1O`, the result was inactive.
As to `CC(C)CCCCCCOC(=O)C1CCCCC1C(=O)OCCCCCCC(C)C` (stereo not given), the outcome was inactive.
As for `OC[C@H]1O[C@@H]2O[C@H]3[C@H](O)[C@@H](O)[C@@H](O[C@H]4[C@H](O)[C@@H](O)[C@@H](O[C@H]5[C@H](O)[C@@H](O)[C@@H](O[C@H]6[C@H](O)[C@@H](O)[C@@H](O[C@H]7[C@H](O)[C@@H](O)[C@@H](O[C@H]1[C@H](O)[C@H]2O)O[C@@H]7CO)O[C@@H]6CO)O[C@@H]5CO)O[C@@H]4CO)O[C@@H]3CO`, the call was inactive.
For the compound `CCc1ccc(O)c(C(C)(C)C)c1`, the result was inactive.
With `O=C(O)c1ccc2c(c1)nc(C(=O)NC1CCN(C3CC3)CC1)n2Cc1cc(-c2ccc(Cl)s2)on1`, the compound was classed as inactive.
The result for `CC(C)CC(C)O` (stereo not given) reads “inactive”; that for `OCCNCCO`, “inactive”.
Turning to `c1ccc2cc3ccccc3cc2c1`, the outcome was inactive.
`CCCOc1ccc(S(=O)(=O)N2CCN(CC)CC2)cc1-c1nc2c(CC)n(Cc3ccccn3)nc2c(=O)[nH]1`: the compound was called inactive.
Regarding `CCN(CC)C(=S)SSC(=S)N(CC)CC`, the compound was classed as inactive.
